Structures are written as SMILES. Results filed as inconclusive are left out. Where a call stands in place of a potency, no number is given. Activity calls are given as the source filed them. The call rests on the fitted dose curve; in most records, active means well fitted inhibition curve with a large enough effect; inconclusive means small, poorly fitted or top-dose-only effect, or effect the other way; inactive means flat fitted curve, though single readings scatter.
Potency means the concentration at half of the fitted maximal effect.

Chain of D(1A) dopamine receptor (Homo sapiens) (P21728 whole entry, looked up): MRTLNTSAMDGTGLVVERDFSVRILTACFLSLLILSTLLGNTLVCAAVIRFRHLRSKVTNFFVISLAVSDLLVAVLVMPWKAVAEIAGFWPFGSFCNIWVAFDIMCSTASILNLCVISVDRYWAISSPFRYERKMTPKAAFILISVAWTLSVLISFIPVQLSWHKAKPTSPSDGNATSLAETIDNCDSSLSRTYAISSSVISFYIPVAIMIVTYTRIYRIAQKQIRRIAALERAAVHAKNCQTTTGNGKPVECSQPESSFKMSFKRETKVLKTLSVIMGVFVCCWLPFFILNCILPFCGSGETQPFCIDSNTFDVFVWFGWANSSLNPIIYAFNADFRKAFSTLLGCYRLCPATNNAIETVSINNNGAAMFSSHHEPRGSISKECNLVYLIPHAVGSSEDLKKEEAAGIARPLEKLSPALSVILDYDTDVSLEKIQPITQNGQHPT

The target in this test is D(1A) dopamine receptor (Homo sapiens) (UniProt P21728). Briefly: HTS Assay for Allosteric Agonists of the Human D1 Dopamine Receptor: Primary Screen for Antagonists (AID 488983). Further: nearly all actives have a fitted effect of over 65% in size. Particulars: D1 receptor cell assay, antagonist mode, qHTS titration; series mostly up to 41.8 µM. An excerpt:
Dopamine receptors (DARs) are involved in the etiology and/or therapy of a number of neuropsychiatric and endocrine disorders. For instance, all receptor-based antiparkinsonian drugs work via stimulating the […] DAR subtype whereas all FDA-approved antipsychotic agents are antagonists of this receptor. […] There are three different types of allosteric modulators that we are seeking, two of which will stimulate or augment receptor signaling, allosteric agonists and potentiators, while the third, allosteric antagonists, will attenuate receptor signaling. The present primary screening assay measures compound agonism by tracking calcium flux in a […], inducible Hek293 Trex D1 cell line.
Freshly passaged cells are plated in 1536 well black, clear bottom plates at a density of 4000 cells/well in 3 ul of complete media containing 1x tetracycline inducer. After an overnight incubation at 30 C in 5% CO2, cells are loaded with 2 ul of the no wash Calcium Assay Kit (ABD Bioquest) and incubated at room temperature for 30 to 90 minutes. A 10 cycle (1 second/cycle) baseline measurement is taken and then the FDSS online 1536 pintool delivers 23 nl of compound library (as well as dopamine controls) to the plate. The plate is measured for kinetically at 1 cycle/sec for 180 seconds and is considered to be the agonist portion of the assay (eg, compounds which activate a positive calcium response during this portion are flagged as potential agonists). Following the 180 second read, 1 ul of an EC80 of dopamine is delivered by an onboard pipette head. Measurements are taken kinetically for an additional 180 seconds.
As to `NCCSSCCN`, the Potency result was “inactive”. Consider `CO/N=C(\C(=O)N[C@@H]1C(=O)N2C(C(=O)O)=C(COC(C)=O)CS[C@H]12)c1csc(N)n1`, for which the Potency entry is “inactive”. Then `CCN1/C(=C/C(C)=O)Sc2ccc(OC)cc21`, with “inactive”.

Take `Cn1ncc(S(=O)(=O)Cc2ccccc2)c(Br)c1=O`: the Potency result was “inactive”. `NO`: the Potency result is “inactive”. In the case of `COc1ccccc1CNCCCCCCNCCCCCCCCNCCCCCCNCc1ccccc1OC` it was “inactive”; in that of `O=c1[nH]c2cc(Cl)c(Cl)cc2[nH]c1=O`, “inactive”; in that of `O=C(O)CC[C@@H](C(=O)O)N1C(=O)c2ccccc2C1=O`, “inactive”.

For the compound `Nc1nc(SCc2ccc([N+](=O)[O-])cc2)c2ncn([C@@H]3O[C@H](CO)[C@@H](O)[C@H]3O)c2n1`, the Potency result was “inactive”. Consider `CN1CCc2ccccc2Cc2[nH]c3ccccc3c2CC1`, for which the Potency is 0.355 µM (active). Consider `CCCCCC(O)c1cccc(OCc2ccc3ccccc3n2)c1` (stereo not given), for which the Potency result is “inactive”. In the case of `CN(C)CCC(c1ccc(Cl)cc1)c1ccccn1` (stereo not given), the Potency result was “inactive”. For `CCCn1c(=O)c2[nH]c(-c3ccc(OCC(=O)NCCN)cc3)nc2n(CCC)c1=O`, the Potency result is “inactive”. In the case of `NCCCCC(=O)O` it was “inactive”; in that of `OCC1O[C@H]([S-])[C@H](O)[C@@H](O)[C@@H]1O.[Au+]` (stereo not given in full), “inactive”; in that of `CCN(CC)c1ncnc2c1ncn2[C@@H]1O[C@H](COP(=O)(O)OP(=O)(O)C(Br)(Br)P(=O)(O)O)[C@@H](O)[C@H]1O`, “inactive”. Regarding `OCC1O[C@H](O)C(Cl)C(O)C1O` (stereo not given in full), the Potency result was “inactive”. In the case of `Cn1c(=O)c2[nH]c(-c3ccccc3)nc2n(C)c1=O` it was “inactive”; in that of `Cc1cc(NC2CCCCC2)nc(-n2nc(C)cc2C)n1`, “inactive”; in that of `N=c1ccn2c(n1)O[C@H]1[C@H](O)[C@@H](CO)O[C@H]12`, “inactive”. With `C[N+]1(C)CCC(OC(=O)C(c2ccccc2)c2ccccc2)CC1`, the Potency entry is “inactive”.

`COc1cccc(OC)c1OCCNCC1COc2ccccc2O1` (stereo not given): the Potency is 0.316 µM (active).

With `CC12C(=O)OC(=O)C1(C)C1CCC2O1` (stereo not given), the Potency entry is “inactive”. For `NC[C@H]1O[C@@H](n2cnc3c(N)ncnc32)[C@H](O)[C@@H]1O`, the Potency entry is “inactive”. Regarding `COc1ccc(/C=C/C(=O)Nc2ccccc2C(=O)O)cc1OC`, the Potency result is “inactive”. With `OC[C@H]1O[C@@H](n2cnc3c(NC4CCCC4)ncnc32)[C@H](O)[C@@H]1O`, the Potency entry is “inactive”. Then `CCCCCCCCCCCCCCCCCCNC(=O)OCC(COP(=O)([O-])OCC[n+]1ccsc1)OC` (stereo not given), with “inactive”. As to `C=CC(N)CCC(=O)O` (stereo not given), the Potency entry was “inactive”.

As to `CC(C)NC[C@@H](O)c1ccc(O)c(O)c1`, the Potency entry is “inactive”.

In the case of `CC(C)NC[C@H](O)COc1cccc2[nH]ccc12`, the Potency entry is “inactive”. In the case of `CN1[C@@H](CC(=O)c2ccccc2)CCC[C@H]1C[C@H](O)c1ccccc1` it was “inactive”. Take `Oc1ccccc1O`: the Potency result is “inactive”. With `CCCCCCCCCCCCCCCC(=O)OC(CC(=O)O)C[N+](C)(C)C` (stereo not given), the Potency was 5.62 µM (active). Then `O=C(O)CC1CCCc2ccccc2C1O` (stereo not given), with “inactive”. As to `COC1=C(OC)C(=O)c2ccccc2C1=O`, the Potency result is “inactive”. On to `COc1cc(SC)ccc1C(=O)N1CCC(Cc2ccccc2)CC1`, for which the Potency result was “inactive”. As for `OC[C@H]1O[C@@H](n2cnc3c(Nc4ccccc4)ncnc32)[C@H](O)[C@@H]1O`, the Potency result was “inactive”. For the compound `O=C1NC(=O)/C(=C/c2ccc3nccnc3c2)S1`, the Potency result was “inactive”.

On to `O=C(O)/C=C/C(O)c1ccc(Cl)cc1` (stereo not given), for which the Potency result was “inactive”. As for `CCC1C(=O)OCC1Cc1cncn1C` (stereo not given), the Potency result was “inactive”.
